From PubChem BioAssay AID1159580 (chemical genetic matrix, 2015)
In all, about 5,500 compounds went through this assay and about 2,000 (36%) were called active. Roughly 18% stayed inconclusive and do not appear here. Rule as the data show it: active = normalized growth mostly below about 0.91 (no sharp cut-off); inconclusive = no clear call, values can overlap the other calls; inactive = mostly above about 0.92. This is one part of the list.

Assay: chemical genetic growth profiling, strain panel (AID 1159580);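 also: tested at 20 µM; growth read once vehicle control cultures reached saturation at 30 °C; 1 = growth at the plate median or of vehicle wells; lower values mean less growth of the strain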
Details: S. cerevisiae deletion strains, growth OD
[1] = locus YHR030C, strain SLT2, hits give low values
[2] = locus YHR079C, strain IRE1, hits give low values
[3] = locus YJL095W, strain BCK1, hits give low values
[4] = locus YJR066W, strain TOR1, hits give low values
[5] = locus YLR113W, strain HOG1, hits give low values
[6] = locus YNL183C, strain NPR1, hits give low values
[7] = locus YOR231W, strain MKK1, hits give low values
[8] = locus YPL256C, strain CLN2, hits give low values
[9] = locus YAL040C, strain CLN3, hits give low values
[10] = locus YCL061C, strain MRC1 (second series), hits give low values
[11] = locus YDR150W, strain NUM1, hits give low values
[12] = locus YDR363W, strain ESC2, hits give low values
[13] = locus YER002W, strain NOP16, hits give low values
[14] = locus YMR263W, strain SAP30, hits give low values
[15] = locus YMR307W, strain GAS1, hits give low values
[16] = locus YNL128W, strain TEP1, hits give low values
[17] = locus YNL153C, strain GIM3, hits give low values
[18] = locus YNL175C, strain NOP13, hits give low values
[19] = locus YNL197C, strain WHI3, hits give low values
[20] = locus YNL224C, strain SQS1, hits give low values
[21] = locus YOR083W, strain WHI5 (second series), hits give low values
[22] = locus YJR075W, strain HOC1, hits give low values
[23] = locus YPL055C, strain LGE1, hits give low values
[24] = locus YPL241C, strain CIN2, hits give low values
[25] = locus YNL322C, strain KRE1, hits give low values

Measured: normalized growth

C[N+]12CC[C@@]34c5ccccc5N5C(=O)CC6OCC=C(C1)[C@H](CC32)[C@@H]6C54 (stereo partly specified)
inactive: [1] 1.02 | [2] 1 | [3] 0.99 | [4] 0.942 | [5] 0.995 | [6] 0.933 | [7] 0.998 | [8] 0.986

N[C@@H](Cn1cc(I)c(=O)[nH]c1=O)C(=O)O
inactive: [9] 0.979 | [10] 0.992 | [11] 0.988 | [12] 1.01 | [13] 0.979 | [14] 1 | [15] 0.992 | [16] 0.977 | [17] 1.03 | [18] 0.993 | [19] 1 | [20] 0.99 | [21] 0.998

CCCn1c(=O)[nH]c(=O)c2[nH]cnc21
inactive: [9] 1.05 | [10] 1.01 | [12] 1.02 | [13] 0.999 | locus YGR229C, strain SMI1, hits give low values 1 | [22] 1 | [18] 1.01 | [19] 1.01 | [20] 1 | [21] 1 | [23] 1.02 | [24] 1.01

O=c1[nH]c(=O)n([C@H]2C[C@H](O)[C@@H](CO)O2)cc1/C=C/Br
inactive: locus YAL013W, strain DEP1, hits give low values 1.02 | [9] 0.98 | [10] 1 | [11] 0.994 | [12] 1.03 | [13] 0.977 | [14] 0.998 | [15] 1.01 | [16] 0.944 | [17] 0.999 | [18] 0.964 | [19] 0.936 | [20] 0.994 | [25] 0.999 | [21] 0.999 | [23] 0.998 | [24] 0.99

CCCCOc1cc(CC2CNC(=O)N2)ccc1OC (stereo unspecified)
inactive: locus YAL021C, strain ccr4, hits give low values 0.939 | locus YAL026C, strain drs2, hits give low values 1 | locus YAL030W, strain snc1, hits give low values 1.01 | [9] 1.08 | locus YBL061C, strain skt5, hits give low values 0.998 | locus YBR009C, strain hhf1, hits give low values 1.06 | locus YBR023C, strain chs3, hits give low values 0.992 | locus YBR171W, strain sec66, hits give low values 0.984 | locus YBR231C, strain swc5, hits give low values 1.01 | locus YBR279W, strain paf1, hits give low values 0.999 | locus YCL011C, strain gbp2, hits give low values 0.984 | locus YCL016C, strain dcc1, hits give low values 1 | [10] 1 | locus YCL061C, strain MRC1, hits give low values 0.985 | locus YCL069W, strain vba3, hits give low values 0.994 | locus YCR088W, strain abp1, hits give low values 0.987 | locus YDL005C, strain med2, hits give low values 0.986 | locus YDL040C, strain nat1, hits give low values 0.999 | locus YDR001C, strain nth1, hits give low values 0.988 | locus YDR069C, strain doa4, hits give low values 1.01 | locus YDR137W, strain rgp1, hits give low values 0.971 | [11] 1.01 | locus YDR159W, strain sac3, hits give low values 1.07 | locus YDR195W, strain ref2 0.992 | locus YDR297W, strain sur2, hits give low values 0.993 | locus YDR334W, strain swr1, hits give low values 0.968 | locus YDR335W, strain msn5, hits give low values 0.98 | locus YDR392W, strain spt3, hits give low values 0.975 | locus YEL003W, strain gim4, hits give low values 0.998 | locus YEL037C, strain rad23, hits give low values 0.994 | locus YEL061C, strain CIN8 (second series), hits give low values 0.981 | [13] 1.01 | locus YER015W, strain faa2, hits give low values 0.994 | locus YER016W, strain bim1, hits give low values 1.01 | locus YER111C, strain swi4, hits give low values 1.01 | locus YER155C, strain BEM2 (second series), hits give low values 1.04 | locus YFR010W, strain ubp6, hits give low values 0.994 | locus YGL167C, strain pmr1, hits give low values 1 | locus YGL173C, strain kem1, hits give low values 0.991 | locus YGL227W, strain vid30, hits give low values 1 | locus YGL240W, strain doc1, hits give low values 1.04 | locus YGL253W, strain hxk2, hits give low values 0.999 | locus YHR013C, strain ard1, hits give low values 0.979 | locus YHR027C, strain rpn1, hits give low values 0.992 | [1] 0.97 | [2] 0.973 | locus YHR142W, strain chs7, hits give low values 0.914 | locus YJL092W, strain hpr5, hits give low values 0.967 | locus YJL095W, strain BCK1 (second series), hits give low values 0.989 | [3] 0.978 | locus YJL115W, strain asf1, hits give low values 0.99 | locus YJL129C, strain trk1, hits give low values 0.965 | locus YJL154C, strain vps35, hits give low values 0.993 | locus YJL164C, strain tpk1, hits give low values 0.972 | locus YJL166W, strain qcr8, hits give low values 0.996 | locus YJL187C, strain SWE1, hits give low values 0.998 | [4] 0.935 | [22] 1.01 | locus YKL160W, strain elf1, hits give low values 0.954 | locus YKR026C, strain gcn3, hits give low values 0.981 | locus YKR091W, strain srl3, hits give low values 0.989 | locus YLL001W, strain dnm1, hits give low values 0.988 | locus YLL026W, hits give low values 0.998 | locus YLL041C, strain sdh2, hits give low values 0.984 | locus YLR027C, strain aat2, hits give low values 0.982 | [5] 0.978 | locus YLR221C, strain rsa3, hits give low values 0.971 | locus YLR258W, strain gsy2, hits give low values 1.02 | locus YLR262C, strain YPT6 (second series), hits give low values 1 | locus YLR320W, strain mms22, hits give low values 1.02 | locus YLR342W, strain FKS1, hits give low values 1 | locus YLR357W, strain rsc2, hits give low values 1.02 | locus YLR370C, strain arc18, hits give low values 0.978 | locus YLR384C, strain iki3, hits give low values 0.993 | locus YML120C, strain ndi1, hits give low values 0.968 | locus YMR058W, strain fet3, hits give low values 0.978 | locus YMR125W, strain sto1, hits give low values 1.02 | locus YMR129W, hits give low values 0.992 | locus YMR205C, strain PFK2, hits give low values 1.06 | locus YMR231W, strain pep5, hits give low values 1 | locus YNL071W, strain lat1, hits give low values 0.987 | [16] 1.01 | [18] 1.02 | [6] 0.956 | [19] 1.03 | locus YNL209W, strain ssb2, hits give low values 1 | [20] 1.01 | locus YNL248C, strain rpa49, hits give low values 0.93 | locus YNL322C, strain KRE1 (second series), hits give low values 0.987 | [25] 1.02 | locus YNR049C, strain mso1, hits give low values 0.992 | locus YOR001W, strain rrp6, hits give low values 0.951 | locus YOR070C, strain gyp1, hits give low values 1.01 | locus YOR080W, strain dia2, hits give low values 0.99 | [21] 1 | locus YOR083W, strain WHI5, hits give low values 0.944 | locus YOR106W, strain vam3, hits give low values 0.958 | [7] 0.976 | locus YOR265W, strain rbl2, hits give low values 0.998 | locus YOR270C, strain vph1, hits give low values 0.94 | locus YOR290C, strain snf2, hits give low values 0.987 | locus YPL051W, strain arl3, hits give low values 0.963 | locus YPL078C, strain atp4, hits give low values 0.921 | locus YPL106C, strain sse1, hits give low values 1.04 | locus YPL240C, strain hsp82, hits give low values 0.99 | [8] 0.948
